Experimental data: PubChem BioAssay (NCI)
The panel holds about 79,000 compounds, 15% with a hit somewhere; the sample as a whole holds those more often. A number with no mark means an inactive call. Active and inactive are the calls of the source. No stated cut-off is given here; in the data, active means growth inhibition above about 70%; inactive means the rest.

What was measured:
[1] = NCI Yeast Anticancer Drug Screen. Data for the rad50 strain (AID 155);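 further: 0% = growth of vehicle-only cultures of the same strain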; conditions: S. cerevisiae rad50 strain growth inhibition; at 50.0 µM; active compounds read high
In short: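 Vehicle-treated cultures provide the reference for the growth inhibition reported for compound-exposed, repair-deficient yeast.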

[2] = NCI Yeast Anticancer Drug Screen. Data for the mec2-1 strain (AID 157); conditions: S. cerevisiae mec2-1 strain, at 50.0 µM, active compounds read high
In short: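 Mutant yeast (mec2-1) grown with compound; growth inhibition relative to vehicle control reported.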

[3] = NCI Yeast Anticancer Drug Screen. Data for the sgs1 mgt1 strain (AID 161);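 further: 0% = growth of cultures given vehicle only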; conditions: S. cerevisiae sgs1 mgt1 strain, at 50.0 µM, active compounds read high
In short: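 Percent growth inhibition was derived by comparing compound-exposed mutant yeast with vehicle-exposed cultures. The strain carries alterations in DNA damage repair.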

[4] = NCI Yeast Anticancer Drug Screen. Data for the cln2 rad14 strain (AID 165);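 further: 0% = growth equal to vehicle treated cultures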; conditions: S. cerevisiae cln2 rad14 strain, at 50.0 µM, active compounds read high
In short: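 Readout is yeast growth inhibition versus vehicle-treated controls, using a strain with cln2 and rad14 alterations exposed to compound.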

[5] = NCI Yeast Anticancer Drug Screen. Data for the bub3 strain (AID 167); conditions: S. cerevisiae bub3 mutant strain, at 50.0 µM, active compounds read high
In short: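 Mutant yeast screening strain plus compound; vehicle-treated cultures serve as the 0% inhibition reference.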

[6] = NCI Yeast Anticancer Drug Screen. Data for the mlh1 rad18 strain (AID 175); conditions: S. cerevisiae mlh1 rad18 strain growth inhibition; at 50.0 µM; active compounds read high
In short: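 Genetically defined yeast (DNA repair-deficient) exposed to compounds; growth inhibition determined relative to vehicle.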

SMILES	growth inhibition [1]	growth inhibition [2]	growth inhibition [3]	growth inhibition [4]	growth inhibition [5]	growth inhibition [6]
Nc1cccc(NC(=O)c2cccc(N)c2)c1	9.8%	-4.75%	2.2%	10.4%	11.4%	18.1%
O=C(Nc1ccc(NC(=O)OCc2ccccc2)c(Cl)c1)OCc1ccccc1	20.4%	11.3%	6.85%	-26.6%	6.3%	3%
CC1(C(=O)O)CCCCCCC1O (configuration not stated)	10.2%	9.55%	-2.55%	8.1%	-6.1%	-7.9%
C[Si](Cn1ccc(=O)n(C[Si](C)(c2ccccc2)c2ccccc2)c1=O)(c1ccccc1)c1ccccc1	-3.7%	-7.65%	-12.3%	-13.9%	-2.4%	15.2%
Oc1cccc2c(O)cccc12	0.55%	22.8%	26.4%	-9.55%	25.5%	32.8%
CSC(=NCc1ccccc1)Nc1c(C)cccc1C	13.4%	4.45%	6.75%	8.1%	28.1%	17.1%
CCc1nc2cc(F)ccc2[nH]c1=O	17.3%	24.2%	28.9%	21.4%	40.9%	-7.55%
COc1cc(N=C(N)N=C(N)N)c2ncccc2c1	-3.1%	-18.1%	-11.9%	-41%	-3.75%	-13.2%
CC(=O)CCCCO	-6.8%	-2.5%	10.8%	-8.55%	2.8%	-18.1%
CCC(C)(O)CCC(C)(O)CC (configuration not stated)	27.6%	5.4%	14.9%	-14.7%	20%	9.25%
O=C(NCCCl)c1ccc(F)cc1	-21.2%	-4.65%	-12.4%	0.35%	-6.95%	-44.7%
O=c1[nH]c(=S)[nH]n1C(=S)n1[nH]c(=S)[nH]c1=O	5.35%	-2.65%	8.7%	-7.8%	13.1%	9.6%
CCN(CC)CCN(N)CCN(CC)CC	20.6%	-24.8%	-1.2%	-1.5%	-44.2%	-17.2%
CCOc1ccccc1NC(=S)NC1CCCCC1	-8.65%	-9.3%	3.7%	-17.2%	25.1%	-6.3%
N#CC1=C(N)N(c2ccccc2)C(c2ccco2)C1(C#N)C#N (configuration not stated)	4.85%	13.3%	9.85%	3.35%	-13.7%	6.25%
CCOC(=O)C1CC(O)c2ccc(Cl)cc2N1 (configuration not stated)	5.45%	10.2%	20.6%	16.1%	9.6%	6.15%
Clc1ccc(/C=C/c2ccc3ccccc3n2)cc1	-2.65%	-11.6%	-13%	-28.3%	-14%	12%
CC/C(C)=C1\OC(=O)C(C)C(O)C(Cc2cccnc2)NC(=O)C(NC(=O)c2ncccc2O)C(C)OC1=O (configuration not stated)	-4.45%	3.7%	0.45%	-10.4%	-3%	-14.9%
CCCCCCCCCCCCCCCCOc1ccc(C2=NCC(C)S2)c(C)c1 (configuration not stated)	3.6%	2.6%	12.1%	45.7%	-1.6%	38.1%
O=c1[nH]c(/C=C(\O)c2ccncc2)nc2ccccc12	-7.6%	-23.2%	-6.45%	12%	-9%	-17.9%
O=C(O)c1cccc(Br)c1	4.85%	-19.1%	-8.4%	-38.2%	-5.7%	-5.5%

SMILES	growth inhibition [1]	growth inhibition [2]	growth inhibition [3]	growth inhibition [4]	growth inhibition [5]	growth inhibition [6]
Cc1c(C)c2cc3ccc(Cl)cc3nc2c2ccccc12	-7.65%	-16.9%	2.75%	-21.6%	2.9%	1.7%
C/C(CCn1[nH]c(=O)ccc1=O)=N\N=C(N)N	-13.2%	-13.1%	-0.65%	-4.85%	-1.4%	1.7%
CCN(CC)CCOC(=O)c1noc2cc([N+](=O)[O-])ccc12	0.7%	12.9%	-1.25%	-23.7%	5%	9.85%
CCCC(=O)C(N)Cc1ccc(O)cc1 (configuration not stated)	-16.6%	-10.3%	4.35%	-9.35%	-16.1%	-1.7%
CCCCCCCCCCCCCCCCCC(=O)OCC(O)CO (configuration not stated)	-2.85%	-16.8%	2.85%	7.2%	-0.45%	7%
O=S(=O)(Oc1ccc(Cl)cc1)c1ccc(Br)cc1	10.7%	32.7%	47.1%	8.8%	39.4%	25.3%
C=CCCC(C)N(C(=O)OC(C)(C)C)S(=O)(=O)c1ccc(C)cc1 (configuration not stated)	16.6%	-13.2%	4.85%	-9.3%	-4%	0.45%
O=c1c2c(no[n+]2[O-])c2ccccc2n1-c1ccccc1	96.7% (active)	66%	92.4% (active)	86% (active)	97.2% (active)	96% (active)
CC12CCC(=O)C=C1CCC1C2CCC2(C)C1CCC2(O)C(=O)Cn1c(=O)cc[nH]c1=O (configuration not stated)	10.3%	4.65%	1.5%	14.7%	-2.7%	11.5%
COc1ccc(/C=N/Nc2nc3ccccc3s2)cc1	7.9%	-3.15%	-3.15%	-41.4%	1%	25.6%
O=C(O)CCc1ccc2c(c1)C(=O)CC2	-35%	-27.9%	-23.2%	-16.1%	-3.95%	-37.4%
CN(C)c1ccc(C(=N)c2ccc(N(C)C)cc2)cc1	-3.85%	4.9%	-6%	-35.5%	5.45%	-0.15%
C/C(COC(=O)c1cc(C)nc2ccccc12)=N\O	-22.6%	17%	-0.65%	-20.8%	21.1%	-11.6%
Cc1cc(Cl)ccc1NC(=O)C1C(=O)N(c2ccc(Cl)cc2C)C(=O)/C1=N\NC(N)=S (configuration not stated)	-16.6%	-6.6%	-22.5%	-0.25%	-2.5%	-27.1%
CC(=O)Nc1c(F)cc(F)cc1[N+](=O)[O-]	-28.4%	-3.4%	-12.4%	-16.8%	-18.8%	10.3%
CC(=O)c1cc(C)c(C)cc1C	-13.9%	7.6%	-2.5%	-12%	1.65%	-12.5%
CC1OC2CC(O)C1(O)C1=C2C(O)=C(C(N)=O)C(=N)C1=O (configuration not stated)	12.3%	-15.6%	19.4%	6.8%	5.35%	-21.4%
C=CCOc1ccc(N)c([N+](=O)[O-])c1	42.1%	41.5%	23.3%	14.1%	36.7%	2.85%
Cc1cccc(-n2c(C)nc3[nH]cc(C)c3c2=N)c1	0.15%	0.65%	2.05%	-21.9%	0.55%	11.1%
F[B-](F)(F)[NH2+]c1ccc(-c2ccc([NH2+][B-](F)(F)F)c(Cl)c2)cc1Cl	35.1%	8.15%	42.3%	38%	19.9%	10.7%
O=COCCCc1ccccc1	15.8%	-1.85%	11.8%	-5.2%	3.15%	-23.7%
